# Records with an inconclusive call do not appear. A call without a number means that no potency is given here. A number with no mark means an inactive call. Calls of active or inactive are those of the source. Calls follow the shape of the full dose curve.
# Molecular target: Beta-2 adrenergic receptor (Homo sapiens) (UniProt P07550)
# Assay: Adrenergic beta2 receptor (ADRB2) small molecule agonists, cell-based qHTS assay (AID 1963593)
# Settings: CHO-ADRB2 cells, cAMP HTRF, 30 min; series mostly up to 92.4 µM
# Description: National Center for Advancing Translational Sciences [NCATS]
# Division of Preclinical Innovation [DPI]
# U.S. Environmental Protection Agency [EPA]
# National Institutes of Environmental Health Sciences [NIEHS]
# National Toxicology Program [NTP]
# U.S. Food and Drug Administration [FDA]
# Beta adrenergic receptors (Beta-ARs) belong to the G-protein coupled receptor (GPCR) superfamily, includes three subtypes - beta1, beta2, and beta3. Beta1-AR is the predominant receptor subtype expressed in the heart, and beta2-AR is expressed in the kidney, lung, blood vessel and in the heart, and beta3 is found in the adipocytes. Beta1 and 2 ARs couple to Gs protein and elevate cyclic adenosine mono phosphate (cAMP), which activates protein kinase A and leads to the downstream signaling responsible for the physiological actions. Beta-AR agonists or antagonists are the most prescribed therapeutic agents for heart failure and asthma, and these were one of the first target receptors for the rational drug design. Tox21 10K compound library was screened using the cAMP-Gs dynamic assay (Cisbio Bioassays, Shelton, CT) to identify agonists/antagonists of the Gs-coupled human adrenergic, beta2 receptor (ADRB2) in the CHO-ADRB2 cell line (Codex BioSolutions, Inc. Gaithersburg, MD), which stably over-expresses ADRB2. The principle of cAMP-Gs dynamic assay is based on HTRF technology, which facilitates the fluorescence resonance energy transfer (FRET) between donor Europium cryptate and acceptor d2-labeled cAMP. The cAMP generated within cells competes with the red acceptor, d2-labled cAMP, for binding to the monoclonal anti-cAMP-cryptate (Europium donor). An increase in intracellular cAMP leads to the disruption of FRET signal, and the signal is inversely proportional to the cAMP concentration. Isoproterenol HCl (Sigma-Aldrich, St. Louis, MO) was used as a positive control in the screening.
# Tox21 Assay Protocol Summary:
# CHO-ADRB2 cells were dispensed at 1,000/well in 4uL assay medium into white/solid 1536-well plates (Greiner Bio-One North America Inc., Monroe, NC) using a Multidrop Combi dispenser (ThermoFisher Scientific, Waltham, MA). The assay plates were incubated at 37C and 5% CO2 for an overnight (18-20hr). Then positive control and test compounds dissolved in DMSO were transferred to the assay plates at 23nL using a Pintool station (Wako, San Diego, CA). Following the compound and positive control transfer, 1uL stimulation mix containing 100uM IBMX and 25uM Ro-20-1724 was added to each well of the assay plates using BioRAPTR Flying Reagent Dispenser (FRD, Beckman Coulter, Brea, CA). The assay plates were incubated at room temperature for 0.5hr. Then 2.5ul each d2-labled cAMP and anti-cAMP-cryptate solutions were added separately to each well of the assay plates using an FRD and the assay plates were incubated at room temperature for 1hr.
# Potency is read from the fitted curve at half-maximal effect.
# Beta-2 adrenergic receptor (Homo sapiens), sequence (P07550 whole entry, looked up): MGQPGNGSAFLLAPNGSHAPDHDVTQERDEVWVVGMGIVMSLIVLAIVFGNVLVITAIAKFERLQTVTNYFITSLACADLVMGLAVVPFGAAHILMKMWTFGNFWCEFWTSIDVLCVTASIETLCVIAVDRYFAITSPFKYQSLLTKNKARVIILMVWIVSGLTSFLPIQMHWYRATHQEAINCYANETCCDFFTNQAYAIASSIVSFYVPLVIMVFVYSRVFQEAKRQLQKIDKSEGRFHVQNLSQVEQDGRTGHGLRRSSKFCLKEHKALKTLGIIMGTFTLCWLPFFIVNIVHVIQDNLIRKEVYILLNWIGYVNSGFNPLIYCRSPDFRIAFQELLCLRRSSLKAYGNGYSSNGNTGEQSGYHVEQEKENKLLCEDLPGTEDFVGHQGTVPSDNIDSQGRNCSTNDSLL
SMILES,Potency,activation
CCCc1ccc(OC)cc1,inactive,–
CC[C@@]1(c2ccccc2)NC(=O)N(C)C1=O,inactive,–
CC(C)c1cccc(C(C)C)c1NC(=O)NS(=O)(=O)c1cc(C(C)(C)O)co1,inactive,–
CC(C)(CO)[C@@H](O)C(=O)NCCCO,inactive,–
O=C(NO)c1ccccc1,20.7 µM (active),–
C[Si](C)(C)O[Si](O)(O)O,inactive,–
c1cc[c]([Bi]([c]2ccccc2)[c]2ccccc2)cc1,1.72 µM (active),–
CCNC(=O)/C=C/c1cccc(Br)c1,inactive,–
CCCCCSCCCCC,inactive,–
O=C(OCCOCCOCCOC(=O)c1ccccc1)c1ccccc1,inactive,–
Sc1nc(S)nc(S)n1,inactive,–
COc1ccc2cc(CCC(C)=O)ccc2c1,inactive,–
CC[C@]12CCCN3CCc4c(n(c5ccccc45)C(=O)C1)[C@@H]32,inactive,–
CCCCOc1ccc(N)cc1,inactive,–
CC/C(=C(\c1ccc(O)cc1)c1ccc(OCCN(C)C)cc1)c1ccccc1,inactive,–
CC1(C)[C@@H](O)CC[C@]2(C)[C@H]3C(=O)C=C4[C@@H]5C[C@@](C)(C(=O)O)CC[C@]5(C)CC[C@@]4(C)[C@]3(C)CC[C@@H]12,inactive,–
CCOC(=O)Nc1ccc2c(c1)N(C(=O)CCN1CCOCC1)c1ccccc1S2,inactive,–
CC(C)c1ccccc1N,inactive,–
C[C@@]12CCC[C@H]1[C@@H]1CC[C@H]3C[C@@H](O)CC[C@]3(C)[C@H]1CC2,inactive,–
CN(C)C(=O)Nc1ccccc1,inactive,–

SMILES,Potency,activation
CCCc1ccccc1O,inactive,–
CCCCc1oc2ccccc2c1C(=O)c1cc(I)c(OCCN(CC)CC)c(I)c1,inactive,–
Cc1ccc(N)cc1S(=O)(=O)O,inactive,–
Cc1cccc(N(C)C(=S)Oc2ccc3c(c2)C2CCC3C2)c1 (stereo not given),inactive,–
O=C1c2ccccc2C(=O)c2c(Cl)cccc21,inactive,–
OC(CCN1CCCCC1)(c1ccccc1)C1CC2C=CC1C2 (stereo not given),inactive,–
Cc1cc([N+](=O)[O-])ccc1N,inactive,–
O=C1OC(=O)c2c(Br)c(Br)c(Br)c(Br)c21,inactive,–
CCCCCCCCCCCCCCC[C@H](O)[C@@H](N)CO,inactive,–
C=CCCC(=O)O,inactive,–
CCc1ccc(C(c2ccc(CC)cc2)C(Cl)Cl)cc1,inactive,–
NCc1ccccc1,inactive,–
CC/C=C\CCCCCO,inactive,–
CC(C)O.CC(C)O.CCOC(=O)/C=C(\C)O.CCOC(=O)/C=C(\C)O.[Ti],inactive,–
COC(Cc1ccccc1)OC,inactive,–
CC(C)C(O)(c1ccc(OC(F)(F)F)cc1)c1cncnc1 (stereo not given),inactive,–
N[C@@H](CCC(=O)N[C@@H](CS)C(=O)NCC(=O)O)C(=O)O,–,20.3% [at 19 µM]
CCCCC[Si](OCC)(OCC)OCC,inactive,–
Cc1ccc(O)c(N)c1,inactive,–
CCc1cccc2c(CCO)c[nH]c12,inactive,–

# From PubChem BioAssay (Tox21)
